The list is not random: actives were taken first. Their share in the collection is about 2.9%.
Fam108B counter = blocks mouse Fam108B hydrolase in RBBP9 counter-screen; recombinant Fam108B, FP-Rh probe fluorescence polarization; inhibition, % at 9.51 µM; 300,000 compounds, 0.33% hits;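 active means inhibition above the screen mean inhibition plus 3 SD, computed separately per campaign, cut at about 18% in these data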;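 further: inhibitors lower polarization as less probe binds the enzyme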
PAFAH1B3 inh = blocks human PAF acetylhydrolase 1B catalytic subunit 3; inhibition, % at 3.39 µM; 340,000 compounds, 0.28% hits; recombinant PAFAH1B3, FP-rhodamine probe, fluorescence polarization;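 active means inhibition above the screen-wide average of all tested compounds plus 3 SD, cut at about 25% in these data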;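 further: 0% = enzyme with DMSO only and 100% = wells lacking PAFAH1B3 protein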
Target sequence (Q15102 whole entry, looked up): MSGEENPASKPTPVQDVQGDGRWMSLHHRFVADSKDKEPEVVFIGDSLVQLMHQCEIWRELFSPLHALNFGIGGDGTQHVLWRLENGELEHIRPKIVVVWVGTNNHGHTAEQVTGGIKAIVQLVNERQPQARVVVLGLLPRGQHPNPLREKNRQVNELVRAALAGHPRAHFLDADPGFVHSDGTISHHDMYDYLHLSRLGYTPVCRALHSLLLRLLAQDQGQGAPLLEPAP
PAFAH1B2 FP inh = blocks human PAF acetylhydrolase 1b catalytic subunit 2; AID 492953; recombinant PAFAH1B2, FP-rhodamine activity probe, fluorescence polarization; P68402; inhibition, % at 3.39 µM; 340,000 compounds, 1.2% hits;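 active means inhibition above the mean of all tested compounds plus 3 SD, cut at about 24% in these data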;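 further: 0% = enzyme with DMSO and 100% = wells lacking PAFAH1B2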
PAFAH2 inh = inhibitors of human PAFAH2; 340,000 compounds, 0.99% hits; Q99487; recombinant PAFAH2, FP-rhodamine activity probe, fluorescence polarization; AID 492956; inhibition, % at 3.39 µM;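 active means inhibition above the mean over all tested compounds plus 3 SD, cut at about 30% in these data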;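 further: inhibitors block probe labeling of enzyme so polarization drops; 0% = enzyme with DMSO and 100% = wells lacking PAFAH2 protein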
pPAFAH inh = inhibitors of human plasma PAF acetylhydrolase (pPAFAH) | Q13093 | recombinant pPAFAH, FP-rhodamine probe fluorescence polarization | inhibition, % at 3.39 µM | 330,000 compounds, 1.5% hits | AID 463082;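 active means inhibition above the mean inhibition across the screen plus 3 SD, cut at about 25% in these data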;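 further: inhibitors block binding of the rhodamine activity-based probe so polarization drops; 0% = enzyme with DMSO and 100% = wells lacking pPAFAH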
Target sequence (Q13093 whole entry, looked up): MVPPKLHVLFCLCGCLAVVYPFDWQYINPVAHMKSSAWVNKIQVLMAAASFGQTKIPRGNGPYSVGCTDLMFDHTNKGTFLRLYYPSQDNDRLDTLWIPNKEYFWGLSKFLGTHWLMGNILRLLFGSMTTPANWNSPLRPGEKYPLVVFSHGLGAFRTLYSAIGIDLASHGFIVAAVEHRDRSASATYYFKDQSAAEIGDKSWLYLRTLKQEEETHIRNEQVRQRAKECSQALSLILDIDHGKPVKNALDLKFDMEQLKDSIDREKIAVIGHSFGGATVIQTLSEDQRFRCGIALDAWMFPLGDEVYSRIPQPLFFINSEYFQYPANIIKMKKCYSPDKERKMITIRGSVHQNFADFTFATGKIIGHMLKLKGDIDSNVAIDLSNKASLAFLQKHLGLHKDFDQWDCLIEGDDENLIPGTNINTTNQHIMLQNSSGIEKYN
PME-1 inh = PME-1 (human) inhibition | Q9Y570 | inhibition, % at 5.9 µM | AID 2130 | 320,000 compounds, 0.53% hits | recombinant PME-1, FP-Rh probe fluorescence polarization;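 active means inhibition above the campaign mean of all compounds plus 3 SD, cut at about 26% in these data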;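 further: competitive labeling of PME-1 active site by serine hydrolase directed probe; 0% = PME-1 with DMSO and 100% = wells lacking PME-1 enzyme; inhibitors block probe labeling so polarization falls and inhibition rises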
Fam108b inh conf = confirmation of mouse Fam108b serine hydrolase inhibitors | inhibition, % at 9.51 µM | shares compounds with Fam108B counter | 930 compounds, 44% hits | recombinant Fam108b, FP-Rh probe fluorescence polarization;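 active means inhibition above a limit from the primary screen, the mean over all compounds plus 3 SD, cut at about 19% in these data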;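 further: 0% = median of active Fam108b wells and 100% = catalytically dead S170A mutant; inhibitors free the probe so polarization falls as inhibition rises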
Fam108b inh = mouse ABHD17B inhibition | 260 compounds, 44% hits | recombinant Fam108b, gel-based ABPP, fluorophosphonate probe | inhibition, % at 20 µM | shares compounds with Fam108B counter; in the data active means inhibition above about 40%
pPAFAH FP conf = pPAFAH (human) inhibition, confirmed | shares compounds with pPAFAH inh | recombinant pPAFAH, FP-Rh probe fluorescence polarization | inhibition, % at 3.39 µM | 2,300 compounds, 72% hits | AID 463230;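 active means mean inhibition of the triplicate above the hit cutoff set for the earlier primary screen, cut at about 25% in these data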;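 further: 0% = enzyme with DMSO and 100% = wells lacking pPAFAH enzyme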
Starred values were filed as active, the others as inactive.

For CCc1ccc(S(=O)(=O)/N=C2\C=C(Nc3ccc(O)cc3)C(=O)c3ccccc32)cc1 the results were Fam108B counter 20*, PAFAH1B3 inh 66*, PAFAH1B2 FP inh 31*, PAFAH2 inh 37*, pPAFAH inh 35*, PME-1 inh 40*, Fam108b inh conf 17 and pPAFAH FP conf 33*.
O=C(COC(=O)c1ccc(S(=O)(=O)N2CCOCC2)cc1)NC1CCCC1 was read as Fam108B counter -1, PAFAH1B3 inh 3, PAFAH1B2 FP inh 2, PAFAH2 inh -2, pPAFAH inh 5 and PME-1 inh -3.
Screening CCC(NC(=O)c1ccccc1NC(=O)C(C)(C)C)C(=O)N1CC(C)OC(C)C1 (stereo unspecified) returned PAFAH1B3 inh 3, PAFAH1B2 FP inh 1, PAFAH2 inh 6 and pPAFAH inh -4.
For CCNc1ccccc1CP(=O)(c1ccccc1)c1ccccc1O (stereo unspecified) the results were Fam108B counter 25*, pPAFAH inh 42*, PME-1 inh 70*, Fam108b inh conf 10 and pPAFAH FP conf 8.
For Cc1ccc(/C=C2\SC(=S)N(/N=C/c3cc([N+](=O)[O-])ccc3O)C2=O)o1 the results were Fam108B counter 25*, PAFAH1B3 inh 46*, PAFAH1B2 FP inh 26*, PAFAH2 inh 74*, pPAFAH inh 63*, PME-1 inh 5, Fam108b inh conf 26* and pPAFAH FP conf 56*.
Screening NC(=O)c1ccc(NC(=O)COc2coc(CN3CCc4ccccc4C3)cc2=O)cc1 returned Fam108B counter 1, PAFAH1B3 inh 0, PAFAH1B2 FP inh 3, PAFAH2 inh 6, pPAFAH inh -3 and PME-1 inh -1.
Screening CCc1ccc(S(=O)(=O)/N=C2\C=C(Nc3cccc(C(=O)O)c3)C(=O)c3ccccc32)cc1 returned Fam108B counter 57*, PAFAH1B3 inh 63*, PAFAH1B2 FP inh 39*, PAFAH2 inh 62*, pPAFAH inh 37*, PME-1 inh 29*, Fam108b inh conf 78*, Fam108b inh 40* and pPAFAH FP conf 40*.
`CCN(CC)c1nc(N)c2c(N)n(-c3ccccc3C)c(=S)c(C#N)c2c1C#N` gave Fam108B counter 20*, PAFAH1B3 inh 12, PAFAH1B2 FP inh 25*, PAFAH2 inh 43*, pPAFAH inh 47*, PME-1 inh 10, Fam108b inh conf 7 and pPAFAH FP conf 31*.
O=C(CSc1c(F)c(F)cc(F)c1F)Nc1ccc(C2SCCS2)cc1 was read as Fam108B counter 137*, PAFAH1B3 inh 8, PAFAH1B2 FP inh -3, PAFAH2 inh 7, pPAFAH inh 90*, PME-1 inh 145*, Fam108b inh conf 150*, Fam108b inh 0 and pPAFAH FP conf 4.
`CCCSC1=N/C(=C\c2ccsc2)C(=O)S1` gave Fam108B counter -4, PAFAH1B3 inh 5, PAFAH1B2 FP inh -1, PAFAH2 inh 9, pPAFAH inh -6 and PME-1 inh -5.
Cc1ccsc1C(=O)NCc1ccc(Cl)cc1 was read as Fam108B counter -2, pPAFAH inh -4 and PME-1 inh -1.
Screening CC1=NN(c2ccccc2)C(=O)/C1=C/c1c(O)n(-c2ccc(F)c(Cl)c2)[nH]c1=O returned Fam108B counter 67*, pPAFAH inh 75*, PME-1 inh 68*, Fam108b inh conf 65*, Fam108b inh 0 and pPAFAH FP conf 47*.
`O=C(Nc1cccc(-c2csc(Nc3ccc(Cl)cc3)n2)c1)c1cc([N+](=O)[O-])cc(C(F)(F)F)c1` gave Fam108B counter 59*, PAFAH1B3 inh 49*, PAFAH1B2 FP inh 39*, PAFAH2 inh 52*, pPAFAH inh 41*, PME-1 inh 35*, Fam108b inh conf 68*, Fam108b inh 100* and pPAFAH FP conf 21.
Cc1c(Br)c(O)c(Br)c2sc(=O)oc12 was read as Fam108B counter 29*, PAFAH1B3 inh 14, PAFAH1B2 FP inh 7, PAFAH2 inh -1, pPAFAH inh 84*, PME-1 inh 18, Fam108b inh conf 1 and pPAFAH FP conf 24.
CCN(CC)C(=O)C1c2ccccc2Oc2ccccc21 was read as Fam108B counter 47*, PAFAH1B3 inh 16, PAFAH1B2 FP inh 4, PAFAH2 inh 7, pPAFAH inh 39*, PME-1 inh 70*, Fam108b inh conf 3 and pPAFAH FP conf -1.
`O=C(NC(=S)NC(CO)c1ccccc1)c1ccc(F)cc1` (stereo unspecified) gave Fam108B counter -2, PAFAH1B3 inh 7, PAFAH1B2 FP inh 3, PAFAH2 inh -9, pPAFAH inh 9 and PME-1 inh 1.
Screening O=C(COC(=O)c1cccnc1Cl)NCc1ccc2c(c1)OCO2 returned Fam108B counter -8, PAFAH1B3 inh 2, PAFAH1B2 FP inh -3, PAFAH2 inh 6, pPAFAH inh 0 and PME-1 inh -5.
O=[N+]([O-])c1cccc(N/N=C/c2cccc(O)c2O)c1 was read as Fam108B counter 26*, PAFAH1B3 inh 17, PAFAH1B2 FP inh -2, PAFAH2 inh 8, pPAFAH inh 60*, PME-1 inh 41*, Fam108b inh conf 11 and pPAFAH FP conf 66*.
Screening CCCC[C@H]1C2=C3[C@@H](CC(C(=O)OC)=C[C@@H](C(=O)OC)[C@H]3C(C)(C)C2=O)n2c(=O)n(-c3ccccc3)c(=O)n21 returned Fam108B counter 1, PAFAH1B3 inh 5, PAFAH1B2 FP inh -5, PAFAH2 inh 10, pPAFAH inh 1 and PME-1 inh 0.
`CN(C)c1ncc(C2=C(Cl)C(=O)C(N3CCCC3)=C(Cl)C2=O)s1` gave Fam108B counter 26*, PAFAH1B3 inh 27*, PAFAH1B2 FP inh 9, PAFAH2 inh 29, pPAFAH inh 49*, PME-1 inh 4, Fam108b inh conf -4 and pPAFAH FP conf 10.
For NC(=O)c1ccc(NC(=O)COC(=O)c2ccc3c(c2)OCO3)cc1 the results were PAFAH1B3 inh -9, PAFAH1B2 FP inh 1, PAFAH2 inh 4, pPAFAH inh 1 and PME-1 inh 4.

High-throughput results deposited in PubChem BioAssay by The Scripps Research Institute Molecular Screening Center.
